SMILES strings stand for the structures. Inconclusive results are not listed. Unmarked numbers belong to inactive results. The source made the active and inactive calls. The call rests on the fitted dose curve; in most records, active means well fitted cell-killing curve with a large enough effect in the repeat runs; inconclusive means weak or mixed curves, or effect the other way; inactive means flat fitted curve, though single readings scatter.

A short description of experiment [1]: cAMP Responsive Elements (CRE) small molecule antagonists, cell-based qHTS assay: qHTS cell viability counter screen (AID 2060913). Further: nearly all actives have a fitted effect of over 40% in size. The conditions noted are these: CRE-bla HEK293T viability, CellTiter-Glo luminescence, 5 h; series mostly up to 92.4 µM. A digest of the protocol:
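CRE-bla HEK293T cells were seeded in assay medium with 10% dialyzed FBS, incubated 18 hrs at 37 C, then exposed to compounds plus 0.25 uM final NKH477 for 3 hrs. Viability was read by CellTiter-Glo luminescence after 30 min, in the same wells.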

The nature of experiment [2]: cAMP Responsive Elements (CRE) small molecule agonists, cell-based qHTS assay: qHTS cell viability counter screen (AID 2060914).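 Further: viability read after 3 h of compound exposure; nearly all actives have a fitted effect of over 50% in size.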 Particulars: CRE-bla HEK293T viability, CellTiter-Glo luminescence, 5 h; series mostly up to 92.4 µM. Put shortly:
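CRE-bla HEK 293T cells, plated 18 h at 37 °C, were exposed to compounds for 3 h at 37 °C/5% CO2. Viability was then measured in the same wells by CellTiter-Glo luminescence after 30 min at room temperature.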
On the % scale 0 is the no-effect control and ±100 the full control effect.

Regarding `O=C(c1ccccc1)c1cccc(O)c1`, the Potency entry in experiment [1] and in experiment [2] was “inactive” in each case.

Regarding `O=S(=O)(O)c1ccccc1`, the Potency entry in experiment [1] and in experiment [2] was “inactive” throughout.

With `C=CC(C)(C)CC(=O)OC`, the Potency entry in experiment [1] and in experiment [2] was “inactive” in each case.

`CC(C)(C)c1ccc(OC(=O)c2ccccc2O)cc1`: the Potency entry in experiment [1] and in experiment [2] was “inactive” in each case.

For `O=C(Nc1ccccc1)c1cc([N+](=O)[O-])ccc1Cl`, the Potency entry in experiment [1] and in experiment [2] was “inactive” throughout.

Turning to `CCCCNc1c(C(=O)OCC)c(C)nc2c1cnn2CC`, the Potency entry in experiment [1] and in experiment [2] was “inactive” throughout.

`Oc1ccc(Cc2ccccc2)cc1`: the Potency result in experiment [1] and in experiment [2] was “inactive” each time.

With `c1ccc(-c2ccccn2)nc1`, the Potency result in experiment [1] and in experiment [2] was “inactive” each time.

Take `Cc1noc(NS(=O)(=O)c2ccc(N)cc2)c1C`: the Potency result in experiment [1] and in experiment [2] was “inactive” throughout.

For `O=C(O)CP(=O)(O)O`, the Potency result in experiment [1] and in experiment [2] was “inactive” in each case.

Turning to `COc1ccc(NS(=O)(=O)c2ccc(N)cc2)nn1`, the Potency result in experiment [1] and in experiment [2] was “inactive” each time.

With `CC1(C)CO[C@@H](CC(=O)O)CN1`, the Potency entry in experiment [1] and in experiment [2] was “inactive” each time.

As to `C=CCS(=O)(=O)O`, the Potency result in experiment [1] and in experiment [2] was “inactive” each time.

Consider `Cc1[nH]c(=O)c(C#N)cc1-c1ccncc1`, for which the Potency entry in experiment [1] and in experiment [2] was “inactive” in each case.

`COc1ccc(C(Cl)=C(c2ccc(OC)cc2)c2ccc(OC)cc2)cc1`: the Potency result in experiment [1] and in experiment [2] was “inactive” throughout.

In the case of `Cc1ccccc1OCC(O)CO` (centres undefined), the Potency result in experiment [1] and in experiment [2] was “inactive” in each case.

As to `O=C1OC(=O)c2cc(Oc3ccc4c(c3)C(=O)OC4=O)ccc21`, the Potency result in experiment [1] and in experiment [2] was “inactive” in each case.

As for `CC(=O)CCc1ccccc1`, the Potency result in experiment [1] and in experiment [2] was “inactive” in each case.

On to `COC(=O)Nc1nc2ccc(Sc3ccccc3)cc2[nH]1`, for which the Potency result in experiment [1] and in experiment [2] was “inactive” throughout.

For the molecule `CC(=O)OCC(=O)[C@@]12OC(C)(C)O[C@@H]1C[C@H]1[C@@H]3C[C@H](F)C4=CC(=O)C=C[C@]4(C)[C@@]3(F)[C@@H](O)C[C@@]12C`, the Potency result in experiment [1] and in experiment [2] was “inactive” each time.

For `CCCCOC(=O)/C=C\C(=O)OCCCC`, the Potency entry in experiment [1] and in experiment [2] was “inactive” throughout.

Regarding `COc1ccc(C(=O)Nc2ccccc2)cc1[N+](=O)[O-]`, the Potency result in experiment [1] and in experiment [2] was “inactive” throughout.

Turning to `OCCC(O)CO` (centres undefined), the Potency result in experiment [1] and in experiment [2] was “inactive” each time.

With `CCCCC1CCCCC(=O)O1` (centres undefined), the Potency entry in experiment [1] and in experiment [2] was “inactive” throughout.

As to `NCCCC(O)(P(=O)(O)O)P(=O)(O)O`, the Potency entry in experiment [1] and in experiment [2] was “inactive” in each case.

As for `O=C1NCCN1CCO`, the Potency result in experiment [1] and in experiment [2] was “inactive” throughout.

With `CCCCC(CC)COC(=O)C(C#N)=C(c1ccccc1)c1ccccc1` (centres undefined), the Potency entry in experiment [1] and in experiment [2] was “inactive” throughout.

For the molecule `Cc1c(Cl)cccc1Nc1ccccc1C(=O)O`, the Potency entry in experiment [1] and in experiment [2] was “inactive” throughout.

Turning to `NC(=O)c1ncn([C@@H]2O[C@H](CO)[C@@H](O)[C@H]2O)c1N`, the Potency entry in experiment [1] and in experiment [2] was “inactive” throughout.

As to `CCSCC`, the Potency result in experiment [1] and in experiment [2] was “inactive” in each case.

With `N#CC1(c2ccc(F)cc2)CCC(=O)CC1`, the Potency result in experiment [1] and in experiment [2] was “inactive” in each case.

As for `C[Si](C)=O`, the viability change, negative = cytotoxic in experiment [1] was 7.47% [at 8.39 µM]. Moreover, the activity change, negative = cytotoxicity in experiment [2] was -0.0708% [at 8.39 µM].

With `O=C(O)C1(C(=O)O)CCC1.[NH2-].[NH2-].[Pt+2]`, the Potency entry in experiment [1] and in experiment [2] was “inactive” in each case.

As for `CN(C)c1ccc(N=Nc2ccccc2C(=O)O)cc1`, the Potency entry in experiment [1] and in experiment [2] was “inactive” each time.

Take `CCOC(=O)C(O)c1ccccc1` (centres undefined): the Potency result in experiment [1] and in experiment [2] was “inactive” each time.

Regarding `CCN(C)C(=O)Oc1cccc([C@H](C)N(C)C)c1`, the Potency result in experiment [1] and in experiment [2] was “inactive” in each case.

In the case of `CC[C@H](c1ccc(O)cc1)[C@@H](CC)c1ccc(O)cc1`, the Potency result in experiment [1] and in experiment [2] was “inactive” each time.

For `Cc1c(-c2cccnc2)c2ccccc2n1CCCCC(=O)O`, the Potency entry in experiment [1] and in experiment [2] was “inactive” throughout.

`CCCC(=O)OCOC(=O)C1=C(C)NC(C)=C(C(=O)OC)C1c1cccc(Cl)c1Cl` (centres undefined): the Potency entry in experiment [1] and in experiment [2] was “inactive” in each case.

`OCCNCc1ccccc1`: the Potency result in experiment [1] and in experiment [2] was “inactive” each time.

With `CC(C)C/C=C(\C=O)c1ccccc1`, the Potency result in experiment [1] and in experiment [2] was “inactive” in each case.

Consider `CC(C)(C)OC(=O)c1ccc(O)cc1`, for which the Potency entry in experiment [1] and in experiment [2] was “inactive” in each case.

As to `CC(C)(C)c1cc(C=O)cc(C(C)(C)C)c1O`, the Potency entry in experiment [1] and in experiment [2] was “inactive” each time.

In the case of `Cc1cccc(C)c1NC(=O)C(C)N` (centres undefined), the Potency entry in experiment [1] and in experiment [2] was “inactive” throughout.

Take `CCCCCCCCCCCCCCCBr`: the Potency entry in experiment [1] and in experiment [2] was “inactive” throughout.

As for `CCC(C)COC(C)=O` (centres undefined), the Potency entry in experiment [1] and in experiment [2] was “inactive” each time.

On to `Cc1ccc(S(=O)(=O)NC(=O)NC2CCCC2)cc1`, for which the Potency entry in experiment [1] and in experiment [2] was “inactive” each time.

For the molecule `CCc1cccc2c3c([nH]c12)C(CC)(CC(=O)O)OCC3` (centres undefined), the Potency entry in experiment [1] and in experiment [2] was “inactive” each time.

For `CC1c2ccccc2CN1NC(=O)c1ccc(Cl)c(S(N)(=O)=O)c1` (centres undefined), the Potency entry in experiment [1] and in experiment [2] was “inactive” in each case.

For `COc1cccc(OC)c1`, the Potency result in experiment [1] and in experiment [2] was “inactive” each time.

Consider `O=c1[nH]c2ccc(S(=O)CCN3CCC(Cc4ccc(F)cc4)CC3)cc2o1` (centres undefined), for which the Potency entry in experiment [1] and in experiment [2] was “inactive” each time.

For the molecule `CCOC(=O)CC(C)=O`, the Potency result in experiment [1] and in experiment [2] was “inactive” in each case.

On to `C=CC1CO1` (centres undefined), for which the Potency result in experiment [1] and in experiment [2] was “inactive” in each case.

Regarding `C=C(C)C1CC=C(C)C(=O)C1` (centres undefined), the Potency entry in experiment [1] and in experiment [2] was “inactive” in each case.

As to `Cc1ccccc1C(N)=O`, the Potency entry in experiment [1] and in experiment [2] was “inactive” throughout.

As to `Oc1cccc2cc3cccc(O)c3c(O)c12`, the Potency entry in experiment [1] and in experiment [2] was “inactive” each time.

On to `Nc1ccc(S(=O)(=O)Nc2ccccn2)cc1`, for which the Potency result in experiment [1] and in experiment [2] was “inactive” in each case.

These data come from PubChem BioAssay (Tox21).
